# Experimental data taken from publication PMC7862700, “An all-to-all approach to the identification of sequence-specific readers for epigenetic DNA modifications on cytosine”.
# Experiments:
# Experiment in all cases: DAPPL (digital affinity profiling via proximity ligation, sequencing); 10 mM Tris-HCl pH 7.5, 50 mM NaCl, 1 mM DTT, 4% glycerol, room temperature, 30 min; GST-TFs on glutathione beads, 16-mer random dsDNA library, 0.1% formaldehyde crosslink after washing; high values mean tight binding
# Conditions in all cases: protein: recombinant; tags: N-terminal GST; dsDNA, one strand shown
# ELK1 = molecular target: T1, ELK1 (Homo sapiens, UniProt P19419 1-428)
# T1 sequence: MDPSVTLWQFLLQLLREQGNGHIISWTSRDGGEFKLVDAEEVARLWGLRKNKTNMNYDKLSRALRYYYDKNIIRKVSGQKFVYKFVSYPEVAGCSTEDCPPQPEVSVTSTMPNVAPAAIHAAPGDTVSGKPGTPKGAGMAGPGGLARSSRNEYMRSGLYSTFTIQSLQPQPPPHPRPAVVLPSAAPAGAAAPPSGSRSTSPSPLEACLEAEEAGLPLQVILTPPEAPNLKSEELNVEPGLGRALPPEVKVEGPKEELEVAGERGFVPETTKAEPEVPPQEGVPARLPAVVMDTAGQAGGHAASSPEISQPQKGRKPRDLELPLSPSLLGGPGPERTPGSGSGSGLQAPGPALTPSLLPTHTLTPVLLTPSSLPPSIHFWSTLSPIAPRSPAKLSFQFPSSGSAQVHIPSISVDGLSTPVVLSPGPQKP
# Procedure, shortened: (§1)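 A tag-only sample was pooled with DNA-barcoded human transcription factors that had been expressed in yeast as GST fusions and captured on glutathione beads. The pools were incubated for 30 min at room temperature with 200 nmole of a random double-stranded 16-mer DNA library in Tris/NaCl/DTT/glycerol buffer, then washed, crosslinked with 0.1% formaldehyde, proximity-ligated (BsaI/T4 ligase, 1 h, 37 °C), PCR-amplified and sequenced on an Illumina NextSeq500. Binding signal is each hexamer's read frequency for a factor divided by its frequency for the tag-only sample.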
# GABPA = molecular target: T2, GABPA (Homo sapiens, UniProt Q06546 1-454)
# T2 sequence: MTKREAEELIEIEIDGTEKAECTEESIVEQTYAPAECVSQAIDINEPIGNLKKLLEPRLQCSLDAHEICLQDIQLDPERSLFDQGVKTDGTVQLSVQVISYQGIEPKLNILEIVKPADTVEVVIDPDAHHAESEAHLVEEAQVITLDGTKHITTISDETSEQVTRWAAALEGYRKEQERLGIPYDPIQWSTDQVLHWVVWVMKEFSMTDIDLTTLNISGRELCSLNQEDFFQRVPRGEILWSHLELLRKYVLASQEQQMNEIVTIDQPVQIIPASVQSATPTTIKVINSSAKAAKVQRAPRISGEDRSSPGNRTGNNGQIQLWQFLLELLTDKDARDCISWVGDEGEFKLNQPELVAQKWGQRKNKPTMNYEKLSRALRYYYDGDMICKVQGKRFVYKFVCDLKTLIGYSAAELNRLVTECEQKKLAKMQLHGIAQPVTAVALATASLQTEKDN
# Procedure, shortened: as §1
# ELF1 = ELF1 (Homo sapiens, UniProt P32519 1-619)
# Sequence of ELF1 (P32519 whole entry): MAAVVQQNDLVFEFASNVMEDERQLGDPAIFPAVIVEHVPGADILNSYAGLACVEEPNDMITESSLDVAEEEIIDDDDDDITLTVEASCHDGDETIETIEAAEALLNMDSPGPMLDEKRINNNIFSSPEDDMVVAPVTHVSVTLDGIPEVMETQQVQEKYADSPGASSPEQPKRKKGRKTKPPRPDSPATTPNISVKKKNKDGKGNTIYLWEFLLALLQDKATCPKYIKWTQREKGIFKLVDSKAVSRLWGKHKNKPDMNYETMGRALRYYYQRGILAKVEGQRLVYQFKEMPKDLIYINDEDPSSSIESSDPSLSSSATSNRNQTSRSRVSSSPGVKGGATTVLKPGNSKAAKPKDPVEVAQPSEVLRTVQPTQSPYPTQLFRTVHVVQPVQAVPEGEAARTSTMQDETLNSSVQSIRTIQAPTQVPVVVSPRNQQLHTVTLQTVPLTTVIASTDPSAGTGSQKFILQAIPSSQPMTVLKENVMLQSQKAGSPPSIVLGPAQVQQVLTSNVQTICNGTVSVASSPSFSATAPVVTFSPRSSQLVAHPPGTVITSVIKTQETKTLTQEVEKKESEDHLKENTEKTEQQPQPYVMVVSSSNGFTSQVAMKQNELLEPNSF
# Procedure, shortened: as §1
# EHF = molecular target: T3, EHF (Homo sapiens, UniProt Q9NZC4 1-300)
# T3 sequence: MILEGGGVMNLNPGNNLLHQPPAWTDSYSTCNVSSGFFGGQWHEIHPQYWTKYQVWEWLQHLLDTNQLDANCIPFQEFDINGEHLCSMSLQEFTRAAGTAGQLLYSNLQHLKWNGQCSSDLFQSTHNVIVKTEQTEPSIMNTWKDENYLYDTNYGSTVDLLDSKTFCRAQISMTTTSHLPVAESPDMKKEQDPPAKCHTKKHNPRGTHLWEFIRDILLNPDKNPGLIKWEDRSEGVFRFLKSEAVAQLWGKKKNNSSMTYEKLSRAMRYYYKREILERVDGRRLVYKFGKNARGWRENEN
# Procedure, shortened: as §1
# SPIB = SPIB (Homo sapiens, UniProt Q01892 1-262)
# Sequence of SPIB (Q01892 whole entry): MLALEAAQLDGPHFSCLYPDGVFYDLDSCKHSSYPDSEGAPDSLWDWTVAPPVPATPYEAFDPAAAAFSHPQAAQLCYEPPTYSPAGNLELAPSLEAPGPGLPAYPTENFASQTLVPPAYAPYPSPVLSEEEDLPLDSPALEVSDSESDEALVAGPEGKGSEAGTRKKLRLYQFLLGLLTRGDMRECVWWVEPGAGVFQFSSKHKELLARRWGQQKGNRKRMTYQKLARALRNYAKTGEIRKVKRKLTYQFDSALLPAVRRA
# Procedure, shortened: as §1
# ETV5 = ETV5 (Homo sapiens, UniProt P41161 1-510)
# Sequence of ETV5 (P41161 whole entry): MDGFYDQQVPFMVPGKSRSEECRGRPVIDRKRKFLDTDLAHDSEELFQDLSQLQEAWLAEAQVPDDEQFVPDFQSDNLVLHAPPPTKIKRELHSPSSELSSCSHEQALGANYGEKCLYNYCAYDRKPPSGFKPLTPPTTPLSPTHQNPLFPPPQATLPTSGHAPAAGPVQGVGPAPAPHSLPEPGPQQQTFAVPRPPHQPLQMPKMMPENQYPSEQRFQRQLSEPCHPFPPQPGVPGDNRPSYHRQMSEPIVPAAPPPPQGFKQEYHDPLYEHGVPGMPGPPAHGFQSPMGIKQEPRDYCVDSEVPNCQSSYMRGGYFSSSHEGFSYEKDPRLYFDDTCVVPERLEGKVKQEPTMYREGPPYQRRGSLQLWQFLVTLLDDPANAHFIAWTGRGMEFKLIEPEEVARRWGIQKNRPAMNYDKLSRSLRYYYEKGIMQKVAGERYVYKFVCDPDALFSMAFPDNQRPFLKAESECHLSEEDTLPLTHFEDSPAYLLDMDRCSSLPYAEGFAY
# Procedure, shortened: as §1
# ELF4 = ELF4 (Homo sapiens, UniProt Q99607 1-663)
# Sequence of ELF4 (Q99607 whole entry): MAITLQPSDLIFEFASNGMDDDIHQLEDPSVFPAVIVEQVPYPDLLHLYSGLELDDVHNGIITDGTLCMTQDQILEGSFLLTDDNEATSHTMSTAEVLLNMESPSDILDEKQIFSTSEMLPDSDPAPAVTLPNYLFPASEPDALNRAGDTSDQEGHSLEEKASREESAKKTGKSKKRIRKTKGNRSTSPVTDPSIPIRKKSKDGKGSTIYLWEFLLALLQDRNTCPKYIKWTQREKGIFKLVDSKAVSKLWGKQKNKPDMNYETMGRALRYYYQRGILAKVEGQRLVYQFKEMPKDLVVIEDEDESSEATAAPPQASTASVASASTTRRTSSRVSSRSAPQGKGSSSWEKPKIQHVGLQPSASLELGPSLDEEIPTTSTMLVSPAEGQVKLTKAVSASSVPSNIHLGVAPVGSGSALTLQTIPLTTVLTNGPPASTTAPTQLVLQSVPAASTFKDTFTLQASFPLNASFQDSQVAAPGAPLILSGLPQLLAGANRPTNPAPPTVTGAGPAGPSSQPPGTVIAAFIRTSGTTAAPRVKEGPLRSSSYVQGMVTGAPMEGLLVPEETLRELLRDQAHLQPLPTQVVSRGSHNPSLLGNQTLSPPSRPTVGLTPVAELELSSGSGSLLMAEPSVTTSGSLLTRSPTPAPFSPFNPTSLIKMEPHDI
# Procedure, shortened: as §1
# ELK4 = molecular target: T4, ELK4 (Homo sapiens, UniProt P28324-2 1-405)
# T4 sequence: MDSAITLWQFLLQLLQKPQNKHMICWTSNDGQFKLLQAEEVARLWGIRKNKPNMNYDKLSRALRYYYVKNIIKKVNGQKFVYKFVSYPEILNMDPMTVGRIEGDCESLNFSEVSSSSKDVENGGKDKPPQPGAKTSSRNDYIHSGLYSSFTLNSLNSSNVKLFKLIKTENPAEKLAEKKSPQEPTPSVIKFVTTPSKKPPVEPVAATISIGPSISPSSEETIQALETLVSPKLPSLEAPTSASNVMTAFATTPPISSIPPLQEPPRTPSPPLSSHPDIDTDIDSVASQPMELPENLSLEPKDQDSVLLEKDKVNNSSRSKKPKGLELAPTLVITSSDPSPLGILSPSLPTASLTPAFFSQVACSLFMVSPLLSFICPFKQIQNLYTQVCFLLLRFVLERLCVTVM
# Procedure, shortened: as §1
# ELF3 = molecular target: T5, ELF3 (Homo sapiens, UniProt P78545 1-371)
# T5 sequence: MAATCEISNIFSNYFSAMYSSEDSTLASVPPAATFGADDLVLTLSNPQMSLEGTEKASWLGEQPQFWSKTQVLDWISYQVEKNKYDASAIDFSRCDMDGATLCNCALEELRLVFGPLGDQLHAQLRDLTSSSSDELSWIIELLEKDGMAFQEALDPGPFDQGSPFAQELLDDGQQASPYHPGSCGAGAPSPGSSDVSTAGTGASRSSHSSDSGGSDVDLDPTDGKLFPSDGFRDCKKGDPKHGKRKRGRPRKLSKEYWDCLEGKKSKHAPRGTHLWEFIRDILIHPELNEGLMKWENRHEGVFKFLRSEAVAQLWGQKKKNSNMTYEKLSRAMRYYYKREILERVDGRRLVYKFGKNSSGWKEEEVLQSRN
# Procedure, shortened: as §1
# ETV1 = ETV1 (Homo sapiens, UniProt P50549 1-477)
# Sequence of ETV1 (P50549 whole entry): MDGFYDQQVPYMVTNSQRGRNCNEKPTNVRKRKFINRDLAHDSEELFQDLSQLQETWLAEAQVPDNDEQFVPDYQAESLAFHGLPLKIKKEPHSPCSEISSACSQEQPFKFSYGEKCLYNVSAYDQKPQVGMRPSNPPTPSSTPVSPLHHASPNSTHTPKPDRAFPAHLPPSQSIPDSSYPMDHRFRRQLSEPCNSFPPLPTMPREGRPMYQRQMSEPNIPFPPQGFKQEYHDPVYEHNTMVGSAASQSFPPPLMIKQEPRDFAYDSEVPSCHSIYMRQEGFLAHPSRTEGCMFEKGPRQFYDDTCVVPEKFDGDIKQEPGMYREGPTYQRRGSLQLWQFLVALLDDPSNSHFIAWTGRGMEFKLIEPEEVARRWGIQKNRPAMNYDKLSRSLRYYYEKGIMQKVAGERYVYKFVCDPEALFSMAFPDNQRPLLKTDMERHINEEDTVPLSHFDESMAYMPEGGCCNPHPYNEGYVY
# Procedure, shortened: as §1
# ERF = molecular target: T6, ERF (Homo sapiens, UniProt P50548 1-548)
# T6 sequence: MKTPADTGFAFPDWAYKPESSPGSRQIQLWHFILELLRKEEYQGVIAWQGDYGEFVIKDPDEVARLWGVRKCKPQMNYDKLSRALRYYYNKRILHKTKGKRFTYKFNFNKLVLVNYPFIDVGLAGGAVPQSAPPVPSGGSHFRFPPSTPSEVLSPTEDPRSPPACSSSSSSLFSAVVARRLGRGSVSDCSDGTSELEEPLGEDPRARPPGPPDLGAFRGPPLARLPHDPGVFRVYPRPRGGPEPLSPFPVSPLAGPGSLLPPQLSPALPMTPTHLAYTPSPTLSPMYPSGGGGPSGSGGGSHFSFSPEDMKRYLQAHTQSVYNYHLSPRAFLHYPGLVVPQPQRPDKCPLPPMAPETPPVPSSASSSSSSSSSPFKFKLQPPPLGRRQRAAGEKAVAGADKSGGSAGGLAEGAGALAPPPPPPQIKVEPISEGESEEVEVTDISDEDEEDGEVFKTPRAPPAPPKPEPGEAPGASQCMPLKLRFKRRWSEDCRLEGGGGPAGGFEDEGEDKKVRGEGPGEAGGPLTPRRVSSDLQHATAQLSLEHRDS
# Procedure, shortened: as §1
# ETV3L = molecular target: T7, ETV3L (Homo sapiens, UniProt Q6ZN32 1-361)
# T7 sequence: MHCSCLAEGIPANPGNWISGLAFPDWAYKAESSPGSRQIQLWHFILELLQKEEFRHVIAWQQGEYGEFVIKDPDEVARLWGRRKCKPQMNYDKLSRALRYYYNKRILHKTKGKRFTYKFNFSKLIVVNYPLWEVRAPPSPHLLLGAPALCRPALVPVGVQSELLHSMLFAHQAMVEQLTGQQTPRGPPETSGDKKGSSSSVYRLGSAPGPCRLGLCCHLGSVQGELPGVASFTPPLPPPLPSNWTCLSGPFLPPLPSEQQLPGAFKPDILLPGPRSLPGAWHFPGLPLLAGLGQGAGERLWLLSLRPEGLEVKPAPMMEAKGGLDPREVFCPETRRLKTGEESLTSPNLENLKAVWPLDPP
# Procedure, shortened: as §1
# ETS2 = molecular target: T8, ETS2 (Homo sapiens, UniProt P15036 1-469)
# T8 sequence: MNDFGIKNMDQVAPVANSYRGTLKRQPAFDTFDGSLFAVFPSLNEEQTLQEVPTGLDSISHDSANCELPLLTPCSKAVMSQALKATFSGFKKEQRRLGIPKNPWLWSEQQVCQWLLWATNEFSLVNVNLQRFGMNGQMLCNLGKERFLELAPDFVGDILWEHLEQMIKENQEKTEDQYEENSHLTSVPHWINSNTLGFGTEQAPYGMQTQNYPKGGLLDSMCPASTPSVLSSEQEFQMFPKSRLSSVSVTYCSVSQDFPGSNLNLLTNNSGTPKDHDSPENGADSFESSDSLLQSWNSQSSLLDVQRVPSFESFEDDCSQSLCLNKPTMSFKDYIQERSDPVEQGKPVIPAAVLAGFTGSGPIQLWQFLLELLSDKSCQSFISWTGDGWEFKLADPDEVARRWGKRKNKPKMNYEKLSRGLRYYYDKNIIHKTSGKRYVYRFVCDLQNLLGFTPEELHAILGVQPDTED
# Procedure, shortened: as §1
# SPDEF = molecular target: T9, SPDEF (Homo sapiens, UniProt O95238 1-335)
# T9 sequence: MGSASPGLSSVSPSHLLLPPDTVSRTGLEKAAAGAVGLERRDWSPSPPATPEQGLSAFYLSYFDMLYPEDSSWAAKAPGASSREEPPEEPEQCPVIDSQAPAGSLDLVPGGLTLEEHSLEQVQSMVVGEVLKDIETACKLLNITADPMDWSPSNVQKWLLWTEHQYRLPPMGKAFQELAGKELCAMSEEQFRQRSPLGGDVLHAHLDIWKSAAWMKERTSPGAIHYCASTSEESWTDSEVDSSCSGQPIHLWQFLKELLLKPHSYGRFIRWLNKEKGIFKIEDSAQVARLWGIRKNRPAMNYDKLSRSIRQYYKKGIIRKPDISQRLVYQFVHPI
# Procedure, shortened: as §1
# ETV3 = molecular target: T10, ETV3 (Homo sapiens, UniProt P41162-2 1-143)
# T10 sequence: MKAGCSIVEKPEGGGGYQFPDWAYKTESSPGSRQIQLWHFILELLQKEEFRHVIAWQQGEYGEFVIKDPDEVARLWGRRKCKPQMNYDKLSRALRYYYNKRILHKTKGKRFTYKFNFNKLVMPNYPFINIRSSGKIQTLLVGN
# Procedure, shortened: as §1
# ETV2 = molecular target: T11, ETV2 (Homo sapiens, UniProt O00321 1-342)
# T11 sequence: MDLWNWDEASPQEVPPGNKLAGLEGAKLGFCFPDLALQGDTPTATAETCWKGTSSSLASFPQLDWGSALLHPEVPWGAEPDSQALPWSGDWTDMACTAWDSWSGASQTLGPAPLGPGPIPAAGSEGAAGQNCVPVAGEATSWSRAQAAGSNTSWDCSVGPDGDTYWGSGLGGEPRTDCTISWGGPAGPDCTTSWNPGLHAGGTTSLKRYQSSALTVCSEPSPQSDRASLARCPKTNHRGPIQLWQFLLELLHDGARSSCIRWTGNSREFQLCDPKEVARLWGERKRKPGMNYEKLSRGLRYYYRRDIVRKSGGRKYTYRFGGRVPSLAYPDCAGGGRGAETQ
# Procedure, shortened: as §1
Sequence,binding signal (ELK1),binding signal (GABPA),binding signal (ELF1),binding signal (EHF),binding signal (SPIB),binding signal (ETV5),binding signal (ELF4),binding signal (ELK4),binding signal (ELF3),binding signal (ETV1),binding signal (ERF),binding signal (ETV3L),binding signal (ETS2),binding signal (SPDEF),binding signal (ETV3),binding signal (ETV2)
TGCAAG,"1.11 fold enrichment (6-mer frequency, TF over GST control)","1.07 fold enrichment (6-mer frequency, TF over GST control)","1.01 fold enrichment (6-mer frequency, TF over GST control)","1.02 fold enrichment (6-mer frequency, TF over GST control)","1.04 fold enrichment (6-mer frequency, TF over GST control)","1.07 fold enrichment (6-mer frequency, TF over GST control)","1.05 fold enrichment (6-mer frequency, TF over GST control)","1.07 fold enrichment (6-mer frequency, TF over GST control)","1.15 fold enrichment (6-mer frequency, TF over GST control)","1.03 fold enrichment (6-mer frequency, TF over GST control)","1.01 fold enrichment (6-mer frequency, TF over GST control)","1.11 fold enrichment (6-mer frequency, TF over GST control)","1.12 fold enrichment (6-mer frequency, TF over GST control)","1.11 fold enrichment (6-mer frequency, TF over GST control)","1.07 fold enrichment (6-mer frequency, TF over GST control)",
ACGGTA,"1.03 fold enrichment (6-mer frequency, TF over GST control)",,"1.01 fold enrichment (6-mer frequency, TF over GST control)",,,"1.04 fold enrichment (6-mer frequency, TF over GST control)",,"1.02 fold enrichment (6-mer frequency, TF over GST control)",,"1.01 fold enrichment (6-mer frequency, TF over GST control)","1.09 fold enrichment (6-mer frequency, TF over GST control)",,,"1.05 fold enrichment (6-mer frequency, TF over GST control)",,"1.03 fold enrichment (6-mer frequency, TF over GST control)"
